Assay [1] deals with Mitogen-activated protein kinase 3 (Homo sapiens) (UniProt P27361). As to conditions: at 1 µM.
For assay [2], the target named is SRSF protein kinase 3 (Homo sapiens) (UniProt Q9UPE1). To be noted: at 0.1 µM.
The target is the same in assay [3]. To be noted: at 1 µM.
Assay [4] deals with Mitogen-activated protein kinase 14 (Homo sapiens) (UniProt Q16539). As to conditions: at 0.1 µM.
Assay [5] shares this target. To be noted: at 1 µM.
The target in assay [6] is Mitogen-activated protein kinase 11 (Homo sapiens) (UniProt Q15759). To be noted: at 0.1 µM.
Assay [7] has the same target. To be noted: at 1 µM.
Assay [8] has as its target T1, Mitogen-activated protein kinase 13 (Homo sapiens) (UniProt O15264).
T1 sequence (whole entry): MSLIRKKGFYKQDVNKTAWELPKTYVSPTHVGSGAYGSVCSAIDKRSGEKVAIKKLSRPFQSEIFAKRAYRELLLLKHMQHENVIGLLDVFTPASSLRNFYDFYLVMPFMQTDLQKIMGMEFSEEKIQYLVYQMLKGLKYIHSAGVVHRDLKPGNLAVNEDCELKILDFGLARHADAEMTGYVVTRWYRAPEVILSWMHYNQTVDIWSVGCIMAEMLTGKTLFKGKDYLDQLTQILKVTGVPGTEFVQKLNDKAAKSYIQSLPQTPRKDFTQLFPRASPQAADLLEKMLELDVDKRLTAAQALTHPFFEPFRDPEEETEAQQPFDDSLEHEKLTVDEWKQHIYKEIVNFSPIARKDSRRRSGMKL
As to conditions: at 0.1 µM.

For assay [9], the target named is T1, Mitogen-activated protein kinase 13 (Homo sapiens). As to conditions: at 1 µM.
The target in assay [10] is T2, Mitogen-activated protein kinase 12 (Homo sapiens) (UniProt P53778).
T2 sequence (whole entry): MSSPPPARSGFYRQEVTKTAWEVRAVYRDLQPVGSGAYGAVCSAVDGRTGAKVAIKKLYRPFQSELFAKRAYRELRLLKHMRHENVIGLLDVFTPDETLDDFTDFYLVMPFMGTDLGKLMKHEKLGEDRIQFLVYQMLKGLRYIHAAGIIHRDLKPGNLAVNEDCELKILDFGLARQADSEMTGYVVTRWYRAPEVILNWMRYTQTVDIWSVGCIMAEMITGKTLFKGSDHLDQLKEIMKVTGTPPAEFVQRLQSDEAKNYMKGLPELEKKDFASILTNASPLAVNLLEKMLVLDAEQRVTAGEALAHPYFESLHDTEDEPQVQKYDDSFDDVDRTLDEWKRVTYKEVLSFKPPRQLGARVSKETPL
As to conditions: at 0.1 µM.

The target in assay [11] is T2, Mitogen-activated protein kinase 12 (Homo sapiens). To be noted: at 1 µM.
Assay [12] deals with SRSF protein kinase 1 (Homo sapiens) (UniProt Q96SB4). To be noted: at 0.1 µM.
Assay [13] has the same target. As to conditions: at 1 µM.
Assay [14] deals with Phosphatidylinositol 4,5-bisphosphate 3-kinase catalytic subunit alpha isoform (Homo sapiens) (UniProt P42336). To be noted: at 0.1 µM.
For assay [15] the target is unchanged. To be noted: at 1 µM.
The target in assay [16] is T3, Phosphatidylinositol 4,5-bisphosphate 3-kinase catalytic subunit delta isoform (Homo sapiens) (UniProt O00329).
T3 sequence (whole entry): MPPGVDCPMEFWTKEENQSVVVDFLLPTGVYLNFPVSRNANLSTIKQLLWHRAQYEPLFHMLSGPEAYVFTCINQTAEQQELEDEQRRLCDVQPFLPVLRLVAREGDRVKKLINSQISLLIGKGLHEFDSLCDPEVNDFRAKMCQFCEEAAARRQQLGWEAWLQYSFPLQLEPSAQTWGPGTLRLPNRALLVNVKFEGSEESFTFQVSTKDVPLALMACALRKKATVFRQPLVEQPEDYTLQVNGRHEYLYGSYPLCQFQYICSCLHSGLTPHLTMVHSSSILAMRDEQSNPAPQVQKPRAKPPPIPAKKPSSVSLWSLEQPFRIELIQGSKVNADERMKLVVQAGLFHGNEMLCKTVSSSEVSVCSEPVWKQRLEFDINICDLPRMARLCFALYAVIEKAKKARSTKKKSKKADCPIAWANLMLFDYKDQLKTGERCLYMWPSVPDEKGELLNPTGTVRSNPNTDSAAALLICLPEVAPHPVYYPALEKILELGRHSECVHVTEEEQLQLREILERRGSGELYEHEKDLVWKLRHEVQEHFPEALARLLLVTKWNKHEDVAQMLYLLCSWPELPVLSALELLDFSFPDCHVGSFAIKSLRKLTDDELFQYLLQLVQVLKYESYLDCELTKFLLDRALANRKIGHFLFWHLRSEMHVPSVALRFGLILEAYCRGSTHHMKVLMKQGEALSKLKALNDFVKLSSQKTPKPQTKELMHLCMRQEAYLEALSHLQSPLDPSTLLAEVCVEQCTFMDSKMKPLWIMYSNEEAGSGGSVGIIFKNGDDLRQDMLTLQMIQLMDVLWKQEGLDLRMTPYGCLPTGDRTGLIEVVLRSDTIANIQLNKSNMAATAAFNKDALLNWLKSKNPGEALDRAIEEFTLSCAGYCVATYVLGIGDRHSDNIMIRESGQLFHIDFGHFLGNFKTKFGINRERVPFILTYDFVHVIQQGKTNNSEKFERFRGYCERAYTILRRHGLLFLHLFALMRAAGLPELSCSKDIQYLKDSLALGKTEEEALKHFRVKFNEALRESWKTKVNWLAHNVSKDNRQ
As to conditions: at 0.1 µM.

The target in assay [17] is T3, Phosphatidylinositol 4,5-bisphosphate 3-kinase catalytic subunit delta isoform (Homo sapiens). To be noted: at 1 µM.
The target of assay [18] is Phosphatidylinositol 4-kinase beta (Homo sapiens) (UniProt Q9UBF8). As to conditions: at 0.1 µM.
Assay [19] shares this target. To be noted: at 1 µM.
Assay [20] concerns the target Sphingosine kinase 1 (Homo sapiens) (UniProt Q9NYA1). To be noted: at 0.1 µM.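 Note: mean percent inhibition of SPHK1 activity, measured within the GSK PKIS screening panel.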

Sequence of Sphingosine kinase 1 (Homo sapiens) (Q9NYA1 whole entry): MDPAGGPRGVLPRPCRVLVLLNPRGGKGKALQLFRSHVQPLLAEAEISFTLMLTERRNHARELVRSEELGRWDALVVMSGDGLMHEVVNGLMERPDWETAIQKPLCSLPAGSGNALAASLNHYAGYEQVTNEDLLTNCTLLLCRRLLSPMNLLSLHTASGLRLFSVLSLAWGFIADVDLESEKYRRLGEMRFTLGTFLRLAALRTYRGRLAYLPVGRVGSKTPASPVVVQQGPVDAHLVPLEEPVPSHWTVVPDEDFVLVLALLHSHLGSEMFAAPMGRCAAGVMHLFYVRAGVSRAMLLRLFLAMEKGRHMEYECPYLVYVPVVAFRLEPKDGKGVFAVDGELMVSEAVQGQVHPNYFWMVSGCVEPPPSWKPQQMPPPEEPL
Sequence of Phosphatidylinositol 4-kinase beta (Homo sapiens) (Q9UBF8 2-816 limits assumed): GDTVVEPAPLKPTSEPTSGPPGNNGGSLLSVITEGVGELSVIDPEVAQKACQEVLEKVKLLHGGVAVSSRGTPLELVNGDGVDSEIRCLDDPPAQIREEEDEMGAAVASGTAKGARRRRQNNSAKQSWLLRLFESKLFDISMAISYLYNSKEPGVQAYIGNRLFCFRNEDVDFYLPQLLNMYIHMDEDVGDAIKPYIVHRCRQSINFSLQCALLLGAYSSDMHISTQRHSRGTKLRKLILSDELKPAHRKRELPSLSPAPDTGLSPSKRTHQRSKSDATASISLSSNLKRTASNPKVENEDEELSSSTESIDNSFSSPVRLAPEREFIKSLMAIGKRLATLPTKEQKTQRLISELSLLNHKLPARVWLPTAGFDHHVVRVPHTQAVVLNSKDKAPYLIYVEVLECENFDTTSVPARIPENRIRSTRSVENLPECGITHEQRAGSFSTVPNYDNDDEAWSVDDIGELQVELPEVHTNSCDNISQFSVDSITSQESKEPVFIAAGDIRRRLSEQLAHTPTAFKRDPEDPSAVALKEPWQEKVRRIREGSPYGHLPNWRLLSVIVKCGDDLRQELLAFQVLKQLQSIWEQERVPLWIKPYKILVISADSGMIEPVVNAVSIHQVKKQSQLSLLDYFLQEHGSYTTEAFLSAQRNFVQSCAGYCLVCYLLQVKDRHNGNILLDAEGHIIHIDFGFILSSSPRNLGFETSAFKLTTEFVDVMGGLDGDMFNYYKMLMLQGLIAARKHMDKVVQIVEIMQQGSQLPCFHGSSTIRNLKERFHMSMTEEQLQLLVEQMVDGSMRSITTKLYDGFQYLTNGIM
Sequence of Mitogen-activated protein kinase 14 (Homo sapiens) (Q16539 whole entry): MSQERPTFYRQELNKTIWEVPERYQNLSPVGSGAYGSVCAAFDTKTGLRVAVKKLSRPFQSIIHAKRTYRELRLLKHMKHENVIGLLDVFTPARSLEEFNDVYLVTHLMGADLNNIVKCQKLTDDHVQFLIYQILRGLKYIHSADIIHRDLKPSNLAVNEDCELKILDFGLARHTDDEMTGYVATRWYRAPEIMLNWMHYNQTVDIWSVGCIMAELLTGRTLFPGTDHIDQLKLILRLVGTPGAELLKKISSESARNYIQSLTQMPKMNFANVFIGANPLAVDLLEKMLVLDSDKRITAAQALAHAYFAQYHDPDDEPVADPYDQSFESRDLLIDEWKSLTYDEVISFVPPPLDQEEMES
Sequence of Mitogen-activated protein kinase 3 (Homo sapiens) (P27361 whole entry): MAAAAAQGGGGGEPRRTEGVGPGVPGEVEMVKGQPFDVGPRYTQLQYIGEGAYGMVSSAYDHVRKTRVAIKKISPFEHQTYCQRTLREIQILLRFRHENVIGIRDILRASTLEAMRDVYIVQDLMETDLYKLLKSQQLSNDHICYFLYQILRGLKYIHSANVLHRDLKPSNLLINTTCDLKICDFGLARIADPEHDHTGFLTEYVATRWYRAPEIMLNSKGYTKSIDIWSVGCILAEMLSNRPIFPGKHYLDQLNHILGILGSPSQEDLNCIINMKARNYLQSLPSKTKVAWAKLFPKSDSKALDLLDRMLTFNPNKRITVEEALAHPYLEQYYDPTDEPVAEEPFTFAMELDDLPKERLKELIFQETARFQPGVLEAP
Sequence of SRSF protein kinase 1 (Homo sapiens) (Q96SB4 whole entry): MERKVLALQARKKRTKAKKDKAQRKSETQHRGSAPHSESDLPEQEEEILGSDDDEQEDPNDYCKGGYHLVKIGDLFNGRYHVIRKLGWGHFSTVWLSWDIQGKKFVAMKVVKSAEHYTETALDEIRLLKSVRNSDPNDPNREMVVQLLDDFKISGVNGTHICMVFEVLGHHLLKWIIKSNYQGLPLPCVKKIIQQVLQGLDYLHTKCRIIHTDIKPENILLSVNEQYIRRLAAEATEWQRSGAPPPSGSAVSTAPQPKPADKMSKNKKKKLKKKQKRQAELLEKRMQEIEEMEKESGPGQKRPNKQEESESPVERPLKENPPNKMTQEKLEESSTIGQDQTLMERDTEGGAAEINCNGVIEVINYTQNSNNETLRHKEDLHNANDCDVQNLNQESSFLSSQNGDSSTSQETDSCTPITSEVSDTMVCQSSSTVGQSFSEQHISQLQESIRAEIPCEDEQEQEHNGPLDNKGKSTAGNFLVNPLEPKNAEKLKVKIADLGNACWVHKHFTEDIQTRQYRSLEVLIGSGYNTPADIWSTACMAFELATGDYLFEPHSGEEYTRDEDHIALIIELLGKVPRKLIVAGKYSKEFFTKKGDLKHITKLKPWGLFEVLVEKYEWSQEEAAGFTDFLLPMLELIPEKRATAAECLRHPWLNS
Sequence of Mitogen-activated protein kinase 11 (Homo sapiens) (Q15759 whole entry): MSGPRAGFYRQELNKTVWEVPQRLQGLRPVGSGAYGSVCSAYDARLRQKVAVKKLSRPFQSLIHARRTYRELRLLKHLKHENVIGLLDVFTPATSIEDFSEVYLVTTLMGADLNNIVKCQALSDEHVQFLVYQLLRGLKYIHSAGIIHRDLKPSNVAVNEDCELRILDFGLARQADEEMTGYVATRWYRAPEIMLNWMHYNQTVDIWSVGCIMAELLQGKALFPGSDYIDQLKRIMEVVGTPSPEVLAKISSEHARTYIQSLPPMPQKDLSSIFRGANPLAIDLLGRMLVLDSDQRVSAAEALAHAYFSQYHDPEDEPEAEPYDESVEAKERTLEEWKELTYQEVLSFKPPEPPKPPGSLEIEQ
Sequence of Phosphatidylinositol 4,5-bisphosphate 3-kinase catalytic subunit alpha isoform (Homo sapiens) (P42336 whole entry, canonical isoform): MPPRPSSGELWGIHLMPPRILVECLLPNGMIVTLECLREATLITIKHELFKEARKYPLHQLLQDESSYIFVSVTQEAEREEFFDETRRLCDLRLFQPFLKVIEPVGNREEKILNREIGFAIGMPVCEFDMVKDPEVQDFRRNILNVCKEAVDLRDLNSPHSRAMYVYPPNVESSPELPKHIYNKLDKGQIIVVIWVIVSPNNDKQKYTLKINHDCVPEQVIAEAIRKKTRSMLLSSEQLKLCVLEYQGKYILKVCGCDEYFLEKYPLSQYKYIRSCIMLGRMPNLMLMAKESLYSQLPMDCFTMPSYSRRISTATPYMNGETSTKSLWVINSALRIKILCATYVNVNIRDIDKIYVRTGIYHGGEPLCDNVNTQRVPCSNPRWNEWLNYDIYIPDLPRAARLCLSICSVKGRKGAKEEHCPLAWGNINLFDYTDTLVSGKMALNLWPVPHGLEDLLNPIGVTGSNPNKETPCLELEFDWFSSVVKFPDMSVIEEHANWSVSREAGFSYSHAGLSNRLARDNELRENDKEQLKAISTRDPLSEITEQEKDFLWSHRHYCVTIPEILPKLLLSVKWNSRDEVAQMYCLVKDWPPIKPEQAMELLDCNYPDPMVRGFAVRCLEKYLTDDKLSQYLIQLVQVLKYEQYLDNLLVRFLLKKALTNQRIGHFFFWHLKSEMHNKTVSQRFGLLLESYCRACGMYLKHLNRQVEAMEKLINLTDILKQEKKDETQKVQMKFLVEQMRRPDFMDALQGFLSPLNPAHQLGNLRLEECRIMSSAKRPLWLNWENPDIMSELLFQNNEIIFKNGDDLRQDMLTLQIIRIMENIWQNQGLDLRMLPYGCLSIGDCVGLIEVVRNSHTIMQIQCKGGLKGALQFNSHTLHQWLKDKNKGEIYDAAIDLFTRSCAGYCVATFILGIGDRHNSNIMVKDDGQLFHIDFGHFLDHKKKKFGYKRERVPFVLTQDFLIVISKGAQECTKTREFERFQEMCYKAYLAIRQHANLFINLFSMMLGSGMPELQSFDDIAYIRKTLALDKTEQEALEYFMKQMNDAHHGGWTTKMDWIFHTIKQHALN
Sequence of SRSF protein kinase 3 (Homo sapiens) (Q9UPE1 whole entry): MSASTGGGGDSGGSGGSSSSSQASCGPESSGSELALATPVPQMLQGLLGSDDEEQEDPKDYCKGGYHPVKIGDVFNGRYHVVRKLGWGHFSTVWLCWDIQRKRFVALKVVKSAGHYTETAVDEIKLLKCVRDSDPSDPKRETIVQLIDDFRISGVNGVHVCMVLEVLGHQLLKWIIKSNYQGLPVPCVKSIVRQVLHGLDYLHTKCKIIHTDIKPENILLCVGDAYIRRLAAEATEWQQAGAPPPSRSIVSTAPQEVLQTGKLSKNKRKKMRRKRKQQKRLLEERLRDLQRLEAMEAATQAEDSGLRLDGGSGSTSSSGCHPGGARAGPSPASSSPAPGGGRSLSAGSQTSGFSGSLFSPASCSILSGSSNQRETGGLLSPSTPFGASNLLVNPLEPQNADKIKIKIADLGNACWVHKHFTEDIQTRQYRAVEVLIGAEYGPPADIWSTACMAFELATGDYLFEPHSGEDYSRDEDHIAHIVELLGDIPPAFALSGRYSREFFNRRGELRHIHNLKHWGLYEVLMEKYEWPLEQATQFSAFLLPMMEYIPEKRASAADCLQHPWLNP

As a reminder, the inhibition is the drop in the measured response relative to a control, in per cent. For the compound `c1cnn2ncc(-c3ccnc(Nc4ccc5c(c4)OCCO5)n3)c2c1`, the inhibition was 12% in [1]; -0.61% in [2]; 1.61% in assay [3]; 7.07% in assay [4]; 13.3% in assay [5]; 3.66% in assay [6]. Also, the inhibition was 9.95% in assay [7]; 4.89% in assay [8]; 16.3% in assay [9]; 0.48% in assay [10]; 6.13% in assay [11]; 0.05% in [12]. Moreover, the inhibition stood at 2.88% in assay [13]; 7.25% in assay [14]; 30.2% in [15]; 4.69% in [16]; 26.1% in [17]; 1.98% in assay [18]. The values for the inhibition in assay [19] and in assay [20] were 9.37% and 1.6%, respectively.
Turning to `CN1CCC(C(=O)Nc2n[nH]c3nnc(-c4ccccc4)cc23)CC1`, the inhibition is 7.39% in assay [1]; -1.72% in [2]; -1.01% in [3]; 2.08% in assay [4]; 5.41% in assay [5]; 5.95% in assay [6]. The inhibition was 5.33% in assay [7]; 1.73% in [8]; 5.59% in assay [9]; 3.05% in assay [10]; 3.34% in [11]; -2.38% in assay [12]. For the same compound, the inhibition in [13] was -0.73%; in assay [14], 4.88%; in [15] it was 4.26%; in assay [16] it was 1.61%; in assay [17], 1.12%; in [20] it was 1.63%.
For `CS(=O)(=O)CCNCc1ccc(-c2ccc3ncnc(Nc4ccc(OCc5cccc(F)c5)c(C(F)(F)F)c4)c3c2)o1`, the inhibition is 2.51% in [1]; -1.77% in assay [2]; -0.64% in assay [3]; 4.28% in assay [4]; 11.8% in assay [5]; 3.77% in assay [6]. Further, the inhibition in [7] was 8.93%; in assay [8], 1.37%; in assay [9], 5.37%; in assay [10] it was 1.92%; in assay [11] it was 3.16%; in assay [12], -1.9%. Further, the inhibition in assay [13] is -0.25%; in assay [14], 3.86%; in assay [15] it was 7.14%; in [16], 2.85%; in [17], 7.89%; in assay [19] it was -2.15%. In addition, in [20], the inhibition is -0.87%.
In the case of `Fc1cccc(COc2ccc(Nc3ncnc4cc(-c5ccc[nH]5)sc34)cc2Cl)c1`, the inhibition in assay [1] is 1.55%; in [2] it was -2.27%; in [3] it was -1.34%; in [4], 1.24%; in assay [5], 4.89%; in [6], 0.23%. Also, the inhibition in assay [7] is -0.16%; in assay [8] it was 1.98%; in assay [9], 2.15%; in assay [10], 4.35%; in assay [11] it was 2.1%; in assay [12], -1.71%. Moreover, the inhibition in assay [13] was -1.58%; in [14], 3.58%; in assay [15], 10.8%; in assay [16], 2.77%; in assay [17], 9.44%; in [18] it was -8.05%. For the same compound, the inhibition in [19] came out at 2.94%; in assay [20] it was 1.48%.
In the case of `Fc1cccc(COc2ccc(Nc3ncnc4sc(-c5cccs5)cc34)cc2Cl)c1`, the inhibition in assay [1] is 1.8%; in [2], 0.46%; in [3], 0.83%; in [4], 0.93%; in assay [5], 1.59%; in assay [6], -0.98%. The inhibition in [7] is -0.33%; in assay [8], 1.26%; in assay [9], 0.64%; in [10], 0.6%; in assay [11], 0.86%; in assay [12], 0.18%. Also, the inhibition is -1.11% in [13]; 0.9% in assay [14]; 4.07% in assay [15]; -0.78% in assay [16]; 2.29% in [17]; 0.44% in assay [18]. Besides, the inhibition in assay [19] was -0.43%; in assay [20] it was -1.15%.
Take `CCn1c(-c2nonc2N)nc2cncc(C(=O)N3CC[C@H](N)C3)c21`: the inhibition was 2.72% in [1]; -3.11% in assay [2]; -1.83% in [3]; -0.78% in assay [4]; 10.7% in [5]; 3.38% in [6]. The inhibition in assay [7] is 9.04%; in assay [8], 2.29%; in assay [9], 5.01%; in assay [10], 0.14%; in assay [11], 3.17%; in assay [12], -1.03%. Besides, the inhibition in assay [13] was -0.35%; in [14], 5.37%; in assay [15], 4.64%; in [16], 3.17%; in [17], 3.95%; in assay [18] it was -6.46%. The inhibition in [19] was -9.74%; in [20], -0.79%.

Source of the values: ChEMBL document CHEMBL1961873, “Compounds: GSK PKIS; Assays: Nanosyn kinase panel” (2012).
